Several values for one entry are separate records, joined by “and”; a condition that tells them apart may be missing. Equal values may be shown once. Results filed as inconclusive are left out. Where a call stands in place of a potency, no number is given. Some structures have more than one record in an assay (separate samples or runs), and their calls can disagree. Activity calls are given as the source filed them. The call rests on the fitted dose curve; in most records, active means well fitted cell-killing curve with a large enough effect in the repeat runs; inconclusive means weak or mixed curves, or effect the other way; inactive means flat fitted curve, though single readings scatter.
Assay: qHTS RealTime-Glo MT Cell Viability Assay in HEK293 cells - 16 hour (AID 1224872); further: nearly all actives have a fitted effect of over 50% in size
Details: RealTime-Glo luminescence; series mostly up to 76.8 µM
Source text: National Center for Advancing Translational Sciences [NCATS]
NIH Chemical Genomics Center [NCGC]
U.S. Environmental Protection Agency [EPA]
National Institutes of Environmental Health Sciences [NIEHS]
National Toxicology Program [NTP]
U.S. Food and Drug Administration [FDA]
Measure of cell viability is critical in the cell-base assay. Analysis of cell viability is necessary for the characterization of cell responses to cytotoxic drugs and environmental stress. A RealTime-Glo MT Cell Viability Assay to monitor cell viability in real time of continues cell culture during 40 hours of compound treatment was used to screen Tox21 10K library compounds in Hek293 cells. The RealTime-Glo MT Cell Viability Assay is a nonlytic, homogeneous, bioluminescent method to measure cell viability in real time using a simple, plate-based method. The assay involves adding NanoLuc luciferase and a cell-permeant prosubstrate to cells in culture. Viable cells reduce the proprietary prosubstrate to generate a substrate for NanoLuc luciferase. This substrate diffuses from cells into the surrounding culture medium, where it is rapidly used by the NanoLuc Enzyme to produce a luminescent signal. The signal correlates with the number of viable cells, making the assay well suited for cytotoxicity studies.
Tox21 Assay Protocol Summary:
The mixture of Hek293 cell suspension and reagents were dispensed at 600cells/6 ul/well in 1536-well tissue culture treated black solid bottom plates using a Multidrop dispenser. After the assay plates were incubated at a 37 C/5% CO2 incubator for 5 hours, 23 nL of compounds dissolved in DMSO, positive and negative controls was transferred to the assay plate by a pintool work station. The plates were incubated at 37 C for 40 hours. The luminescence intensity were measured at 0h, 8h, 16h, 24h, 32h and 40h time points using ViewLux plate reader during compound treatment.
Potency means the concentration at half of the fitted maximal effect.

Structure (SMILES) | Potency
O=Cc1ccccc1O | inactive
CC(C)OC=O | inactive
CCCCC(CC)COCC1CO1 (stereo not given) | inactive
Cc1ccc(C(=O)c2cc(O)c(O)c([N+](=O)[O-])c2)cc1 | inactive
COC(=O)CCC(=O)OC | inactive
CC(=O)c1ccccn1 | inactive
CC(CCC(=O)O)(c1ccc(O)cc1)c1ccc(O)cc1 | inactive
c1ccc2sc(SSN3CCOCC3)nc2c1 | 43.6 µM (active)
COC(=O)c1ccccc1 | inactive
CCCc1c(OCCCCc2nn[nH]n2)ccc(C(C)=O)c1O | inactive
Cc1c(C(N)=O)cc([N+](=O)[O-])cc1[N+](=O)[O-] | inactive
CCCCCCCCCCCO | inactive
c1ccc2c(c1)c1cccc3ccc4cccc2c4c31 | inactive
O=S(=O)(O)c1ccc(O)cc1 | inactive
CC(C(=O)O)c1cccc(C(=O)c2ccccc2)c1 (stereo not given) | inactive
Cc1cccc(N(C)C(=S)Oc2ccc3ccccc3c2)c1 | inactive
CCCCNS(=O)(=O)c1ccccc1 | inactive and 7.76 µM (active)
Cc1[nH]c(=O)c(C#N)cc1-c1ccncc1 | inactive
Cc1cccc([N+](=O)[O-])c1C | inactive
CN1C(C(=O)Nc2ccccn2)=C(O)c2ccccc2S1(=O)=O | inactive

Structure (SMILES) | Potency
c1cc(N(CC2CO2)CC2CO2)ccc1OCC1CO1 (stereo not given) | inactive
OC[C@H]1O[C@@H]2O[C@H]3[C@H](O)[C@@H](O)[C@@H](O[C@H]4[C@H](O)[C@@H](O)[C@@H](O[C@H]5[C@H](O)[C@@H](O)[C@@H](O[C@H]6[C@H](O)[C@@H](O)[C@@H](O[C@H]7[C@H](O)[C@@H](O)[C@@H](O[C@H]8[C@H](O)[C@@H](O)[C@@H](O[C@H]1[C@H](O)[C@H]2O)O[C@@H]8CO)O[C@@H]7CO)O[C@@H]6CO)O[C@@H]5CO)O[C@@H]4CO)O[C@@H]3CO | inactive
COc1ccc(OC)c(C(O)CNC(=O)CN)c1 (stereo not given) | inactive
CCC(C)(O)CCCC(C)C (stereo not given) | inactive
OC(CCl)CCl | inactive
COC(=O)C1=C(C)NC(C)=C(C(=O)OCCN(C)Cc2ccccc2)C1c1cccc([N+](=O)[O-])c1 (stereo not given) | 21.7 µM (active) and 16.9 µM (active)
OC1CCCCCCCCCCC1 | inactive
CNCCCC12CCC(c3ccccc31)c1ccccc12 | 54.9 µM (active)
O=C=Nc1ccc(Cc2ccc(N=C=O)cc2)cc1 | inactive
CC(=O)C1(C)CC2=C(CCCC2(C)C)CC1C (stereo not given) | inactive
Brc1cc(Oc2cc(Br)c(Br)c(Br)c2Br)c(Br)c(Br)c1Br | inactive
COc1cccc2c1C(=O)c1c(O)c3c(c(O)c1C2=O)C[C@@](O)(C(=O)CO)C[C@@H]3O[C@H]1C[C@H](N)[C@H](O)[C@H](C)O1 | 0.346 µM (active)
CC(C)OC(=O)C(C)(C)Oc1ccc(C(=O)c2ccc(Cl)cc2)cc1 | 21.9 µM (active) and 16.9 µM (active)
CC(C)CC(C)(O)C#CC(C)(O)CC(C)C (stereo not given) | inactive
COC(C)COC(C)COC(C)CO (stereo not given) | inactive
CC1=CC2C3CC(C=C3C)C2C1 (stereo not given) | inactive
Nc1ncnc2nc[nH]c12 | inactive
Cc1ncc[nH]1 | inactive
CN(C)C(=N)N=C(N)N | inactive
Nc1ccc(Nc2ccccc2)cc1 | 43.2 µM (active)

From PubChem BioAssay (Tox21)
